This is a sample that favours compounds with a hit; in the whole collection about 0.82% have one here.
LANA DNA inh: inhibitors of KSHV C-LANA binding to DNA, primary screen, biochemical, fluorescence polarization, FAM-LBS DNA, MBP-C-LANA, single point. Kaposi's sarcoma herpesvirus LANA C-terminal domain (residues 932-1162) DNA binding. hit rate 0.078% among 340,000. inhibition, % at 9 µM. AID 504423, 2011;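 active means highest replicate inhibition at or above 60% at 9 µM, even if other replicates fall short; inactive means all replicates below 60% inhibition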;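 further: 0% = neutral control wells and 100% = 4 µM acridine orange control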
Cardiac RTF inh: cardiac RTF calcium sensitivity inhibitors, primary screen, biochemical, IANBD-TnC fluorescence, EC70 calcium. hit rate 0.12% among 340,000. Troponin I, cardiac muscle (Homo sapiens) + Troponin T, cardiac muscle (Homo sapiens) + …. IANBD-labeled cardiac RTF, Ca2+ fluorescence. inhibition, % at 7.15 µM;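 active means inhibition above the mean inhibition of all tested compounds plus 3 SD, cut at about 17% in these data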;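 further: assay run at fixed EC70 calcium of 1.6 mM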
cardiac RTF act: cardiac RTF calcium sensitivity activators, primary screen, biochemical, IANBD-TnC fluorescence, EC20 calcium | Troponin I, cardiac muscle (Homo sapiens) + Troponin T, cardiac muscle (Homo sapiens) + … | IANBD-labeled TnC RTF fluorescence at EC20 calcium; 0% EC20 calcium, 100% full calcium | activation, % at 7.2 µM | hit rate 0.24% among 340,000;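 active means activation above the mean over all tested compounds plus 3 SD, cut at about 30% in these data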;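 further: rise in fluorescence read as greater calcium sensitivity of cardiac thin filaments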
eLon inh: inhibitors of E. coli Lon protease, primary screen, biochemical, fluorescence polarization; purified E. coli Lon protease; inhibition, % at 7.94 µM; hit rate 0.42% among 360,000; in the data active means inhibition above about 13%, passing the limit was not always enough;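 further: 0% = enzyme with probe and DMSO and 100% = no enzyme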
Keap1 Nrf2 FP: Keap1-Nrf2 protein-protein interaction inhibitors, primary screen, biochemical, fluorescence polarization, single point | Kelch-like ECH-associated protein 1 (Homo sapiens), Q14145 | Keap1 Kelch-Nrf2 peptide fluorescence polarization, 1536-well | inhibition, % at 9.4 µM | hit rate 0.15% among 340,000; in the data active means inhibition above about 12%;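 further: human Keap1 Kelch domain with fluorescein labeled Nrf2 9mer peptide probe; 0% = neutral control wells and 100% = peptide positive control; higher means more block of Keap1 binding to Nrf2 peptide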
Target sequence (Q14145 whole entry, looked up, the tested form may be a part): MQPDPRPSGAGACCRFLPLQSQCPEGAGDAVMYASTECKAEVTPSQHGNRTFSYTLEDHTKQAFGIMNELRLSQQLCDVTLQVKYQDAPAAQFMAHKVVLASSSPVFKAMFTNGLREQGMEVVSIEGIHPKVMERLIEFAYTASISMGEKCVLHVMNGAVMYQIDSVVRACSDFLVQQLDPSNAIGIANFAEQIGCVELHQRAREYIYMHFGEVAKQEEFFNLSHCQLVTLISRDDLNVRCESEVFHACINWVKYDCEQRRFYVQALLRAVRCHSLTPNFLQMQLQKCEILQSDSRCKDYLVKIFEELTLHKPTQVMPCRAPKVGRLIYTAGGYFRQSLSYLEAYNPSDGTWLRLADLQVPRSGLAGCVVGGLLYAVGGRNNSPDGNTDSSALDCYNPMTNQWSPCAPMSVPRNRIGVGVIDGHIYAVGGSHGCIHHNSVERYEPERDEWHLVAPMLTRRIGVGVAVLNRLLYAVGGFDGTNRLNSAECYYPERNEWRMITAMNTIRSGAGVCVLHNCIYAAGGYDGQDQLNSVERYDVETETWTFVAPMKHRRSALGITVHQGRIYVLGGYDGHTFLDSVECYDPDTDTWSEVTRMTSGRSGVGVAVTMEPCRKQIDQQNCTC
* marks the source's active call; other numbers are inactive results; i = inactive; . = not tested or not shown; + = active, no number.

SMILES	LANA DNA inh	Cardiac RTF inh	cardiac RTF act	eLon inh	Keap1 Nrf2 FP
Cc1cc(O)c(C=O)c2c1C(=O)Oc1c(CO)c(O)c3c(c1O2)C(O)OC3=O (stereo not given)	118*	30*	-29	72*	47*
COc1ccc(C)cc1Nc1n[n+](-c2ccccc2)c(-c2cc([N+](=O)[O-])cc(OC)c2O)s1	-2	-80	46*	-37	-9
O=C(Cn1cc(C(F)(F)F)ccc1=O)Nc1ccc2c(c1)OCO2	.	.	.	8	.
Cn1c2c(c(=O)n(C)c1=O)C(C(F)(F)F)(C(F)(F)F)N=C(CCC1CCCCC1)N2	-1	-2	45*	8	-1
COc1ccc(C(O)c2nc(-c3ccc(OC)c(OC)c3)cs2)cc1 (stereo not given)	.	.	.	-3	.
CCc1nc2c(OCc3c(C)noc3C)cccn2c1N(C=O)Cc1ccccc1	.	.	.	4	.
COc1ccc(/C=C2\Oc3cc(OC(=O)N4CCOCC4)ccc3C2=O)c(OC)c1	3	-51	37*	-238	1
COc1ncnc2c1ncn2CCCNCc1ccccn1	.	.	.	-7	.
O=C(NCC1CCCCC1)c1cc([N+](=O)[O-])ccc1N1CCOCC1	1	7	-3	1	-7
COc1ccccc1C(=O)NC(=O)COC(=O)CCOc1ccc(C)cc1	0	-19	-2	13	0
CCCCCn1nc(-c2ccccc2)c2nc3ccccc3nc21	94*	-6	21	-8	1
CCOC(=O)C1=C(C)NC2=C(C(=O)C(C(=O)OCC)C(c3ccccc3OC)C2)C1c1ccccn1 (stereo not given)	-1	4	-4	-2	0
c1ccc(OCCNc2ccn3nc(-c4ccc(OCCN5CCOCC5)cc4)cc3n2)cc1	.	.	.	-8	.
C/C(=N/NC(=O)c1ccncc1)c1cc2ccc(O)cc2oc1=O	75*	-403	+	i	-76
CCN1/C(=C/c2ccc3cc(C)ccc3[n+]2CC)Sc2cc(C)c(C)cc21	-39	-193	36*	-163	-6
Cc1ccc(N2C3=C(C(=O)CC(C)(C)C3)C(c3cn(C)nc3C)C3=C2CC(C)(C)CC3=O)cc1	4	-24	17	80*	0
CN(C)c1ccc(/C=C/C(=O)c2cccc(Br)c2)cc1	-4	-306	135*	-396	-38
CCCCNC(=O)c1nc(C2CCN(S(=O)(=O)c3cccc(C(F)(F)F)c3)CC2)oc1-c1ccccc1	.	.	.	-15	.
COc1ccc(CCNC(=O)c2c(N)no[n+]2[O-])cc1OC	80*	-2	6	1	0
Cc1cc2n(n1)C(c1ccccc1)CC(c1ccc(Br)cc1)=N2 (stereo not given)	4	-14	0	60*	3
CN[C@@H](CO)C(=O)NC[C@H]1O[C@@H](n2cc(C)c(=O)[nH]c2=O)C[C@@H]1O	.	.	.	-2	.
Nc1ccc(N)c(C(=O)O)c1	110*	8	-19	43*	7
C/C(=C\C=C(C#N)C#N)c1cc(C#N)c(N)o1	-30	-195	149*	-64	-127
CCn1c(=O)cc(OCC(=O)Nc2cccc(C)n2)c2ccccc21	0	-15	10	-8	7
O=C1S/C(=C/c2ccc(N3CCOCC3)o2)C(=O)N1Cc1ccc(F)cc1	-1	-51	72*	-130	-7
SMILES	LANA DNA inh	Cardiac RTF inh	cardiac RTF act	eLon inh	Keap1 Nrf2 FP
CC(C)C[C@@H]1COc2cc(N3CCSCC3)ccc2S(=O)(=O)N1	.	.	.	-7	.
CC1(c2nc3ccccc3[nH]2)CCC2=Nc3ccccc3CN21 (stereo not given)	.	.	.	1	.
c1ccc2c(-c3ccc4nncn4c3)cncc2c1	.	.	.	-7	.
Oc1cccc(N2Cc3ccccc3C2)c1	3	-6	1	0	-8
CCOC(=O)C1Nc2ccc(C(F)(F)F)cc2C2c3ccccc3CC12 (stereo not given)	1	-7	9	-4	-7
O=C(C1CCCCC1)N1C[C@@H](O)[C@H](n2cc(-c3ccc(F)cc3)nn2)C[C@@H]1c1ccc(Cl)cc1	.	.	.	0	.
Cc1ccc(CNc2ccc3c(c2)OCO3)cc1	9	-61	39*	24*	5
O=C1S/C(=C\c2ccc(N3CCOCC3)o2)C(=O)N1Cc1ccc(F)cc1	1	-40	50*	-169	-60
N#C/C(=C/c1ccc(-c2ccc(S(N)(=O)=O)cc2)o1)c1nc2ccccc2s1	10	-466	347*	-384	-8
CC(OC(=O)c1c2c(nc3ccccc13)/C(=C\c1ccc3c(c1)OCO3)CCC2)C(=O)Nc1ccc(S(N)(=O)=O)cc1 (stereo not given)	10	i	115*	77*	-3
CCc1ccc(NC(=O)CSCc2nc(N)nc(Nc3ccccc3CC)n2)cc1	0	5	-4	-9	0
CN(C)NC(=S)Nc1ccc2nc(-c3ccccn3)c(-c3ccccn3)nc2c1	2	-3	-2	15	-3
CC1C=CC=CC=CC=CC=CC=CC=CC(OC2OC(C)C(O)C(N)C2O)CC2OC(O)(CC(O)CC(O)C(O)CCC(O)CC(O)CC(=O)OC(C)C(C)C1O)CC(O)C2C(=O)O (stereo not given)	68*	-6	-1	-59	-18
Cc1cccc(C)c1N1CCN(C(c2cc3ccccc3o2)c2nnnn2C(C)(C)C)CC1 (stereo not given)	.	.	.	3	.
CCOC(=O)c1c2c3c(cccc3[nH]c1=O)C(=O)c1ccccc1-2	2	-5	0	-2	-1
COc1cccc(CNC(=O)c2cc3c(c(-c4cccc(-c5cccc(C#N)c5)c4)n2)[C@H](CCO)N(S(=O)C(C)(C)C)C3)c1 (stereo not given in full)	.	.	.	-10	.
O=C(OCc1ccc(C(=O)c2ccccc2)cc1)c1cccc(-c2nnc(-c3ccccc3)o2)c1	0	-10	0	16*	0
CCOC(=O)/C(=C\C=C1/Sc2cc(OCC)c(OCC)cc2N1CC)C(C)=O	-116	i	516*	i	-454
CC(=O)Nc1cccc(-c2cc(NC(C)=O)c3ncc(-c4ccc(C(C)=O)cc4)n3c2)c1	.	.	.	-7	.
N#C/C(=C/c1ccc(N2CCCCCC2)o1)c1ccc(Cl)cc1	-1	-42	36*	-27	-5
CCOc1ccc(NC(=O)/C(C#N)=C/c2ccc(N3CCCC3)c(C)c2)cc1	2	-51	67*	-141	-6
O=C(Nc1ccc(C(=O)N2CCN(c3ccc(F)cc3)CC2)cc1)C1=CSCCO1	0	-8	-1	9	-2
Cc1ccc(C)c(N2CCN(C(=O)CN3C(=S)NC(C)(C)CC3C)CC2)c1 (stereo not given)	0	6	31*	5	-6
O=[N+]([O-])c1c(NCCCO)cc(Sc2ccc(Cl)cc2)c2nonc12	0	-4	5	-2	3

Assay outcomes (PubChem)
